# From PubChem BioAssay (NCATS)
# Records with an inconclusive call do not appear. Unmarked numbers belong to inactive results. Active and inactive are the calls of the source. Calls follow the shape of the dose curve; as a rule, active = well fitted curve in the direction sought with a large enough effect; inconclusive = small, poorly fitted or top-dose-only effect, or another doubt; inactive = no such curve, though single readings can be large; an effect the other way counts as inactive or inconclusive.
# Experiment: High Content Imaging Cell-Based qHTS for Inhibitors of the mTORC1 Signaling Pathway in MEF Cells (AID 2667);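 as to activity change, negative = inhibition: Tsc2-/- p53-/- MEFs stably re-expressing wild-type Tsc2 exposed 24 h; plate controls were DMSO wells for no effect and rapamycin control wells for full effect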
# Details: series mostly up to 38.3 µM; activity change, negative = inhibition: at the top concentration
# Method in brief: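 MEF (Tsc2-/-, p53-/-, WT Tsc2 re-expressed); cpd 24 h, 37 °C; PFA fix; Alexa-488 anti-p-rpS6 Ser235/236, PI, Hoechst; IN Cell imaging; Hoechst/Alexa-488 intensity ratio; % active cells, thresholds set from rapamycin and DMSO wells.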
# Potency is read from the fitted curve at half-maximal effect.
Compound,"activity change, negative = inhibition",Potency
COc1ccc(/C=C/C(=O)Nc2ccccc2C(=O)O)cc1OC,-100%,–
CN1CCc2cc(NC(=O)Nc3cccnc3)ccc21,-100%,–
CN(C)C(N)=NCCC[C@H](N)C(=O)O,-100%,–
O=C(O)CCCC[C@@H]1CCSS1,-100%,–
O=C(O)/C=C/C(O)c1ccc(Cl)cc1 (stereo not given),-100%,–
CC(C)Cc1ccc([C@H](C)C(=O)O)cc1,-100%,–
Ic1ccc(N2CCN(Cc3c[nH]c4ncccc34)CC2)cc1,-100%,–
CCCCN1CCC(n2c(=O)[nH]c3ccccc32)CC1,-100%,–
CC(C)(C)c1ccc(S(=O)(=O)/C=C/C#N)cc1,-100%,–
Cc1cc(NC(=O)Nc2ccc3c(ccn3C)c2)sn1,-100%,–
CCN1/C(=C/C(C)=O)Sc2ccc(OC)cc21,-100%,–
CN1CCc2ccccc2Cc2[nH]c3ccccc3c2CC1,-100%,–
COc1ccccc1CNCCCCCCNCCCCCCCCNCCCCCCNCc1ccccc1OC,-100%,–
c1cnc2c(c1)ccc1cccnc12,–,0.0465 µM (active)
O=C(O)[C@@H]1C[C@H](C(=O)O)N1,-100%,–
CCCN(CC1CC1)c1nc(C)nc(Nc2c(Cl)cc(Cl)cc2Cl)c1Cl,-100%,–
COc1ccc(NC(=O)/C=C/c2ccc(Cl)cc2)cc1,-100%,–

# Experiment: Cytometry Cell-Based qHTS for Inhibitors of the mTORC1 Signaling Pathway in MEF cells (AID 2668);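 as to activity change, negative = inhibition: Tsc2-/- p53-/- mouse embryonic fibroblasts stably re-expressing wild-type Tsc2; percent cells positive for phospho-rpS6 Ser235/236 relative to propidium iodide stain; plate controls were DMSO wells for no effect and 7.5 nM rapamycin control wells for full effect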
# Details: mTORC1 pathway readout; series mostly up to 38.3 µM; activity change, negative = inhibition: at the top concentration
# Method in brief: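 MEFs (Tsc2-/-, p53-/- stably expressing WT Tsc2) treated 24 h at 37 degree Celsius, fixed, stained with Alexa-488 anti-phospho-rpS6 Ser235/236 and propidium iodide; Acumen laser scanning. Reported as % positive cells, phospho-S6 normalized to PI.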
Compound,"activity change, negative = inhibition",Potency
CC(C)NCC(O)COc1cccc2ccccc12 (stereo not given),-1.21%,–
COc1ccccc1N1CCN(CCCCNS(=O)(=O)c2cccc3c(N(C)C)cccc23)CC1,–,16.5 µM (active)
O=C1NC(O)=NC1(c1ccccc1)c1ccccc1,4.73%,–
O=C(Nc1cccc(C(=O)Nc2ccc(S(=O)(=O)O)c3cc(S(=O)(=O)O)cc(S(=O)(=O)O)c23)c1)Nc1cccc(C(=O)Nc2ccc(S(=O)(=O)O)c3cc(S(=O)(=O)O)cc(S(=O)(=O)O)c23)c1,0.19%,–
COc1cccc(OC)c1OCCNCC1COc2ccccc2O1 (stereo not given),2.04%,–
CN=c1nc(-c2ccccc2)n(-c2ccccc2)s1,-14.3%,–
CC(C)NC[C@H](O)COc1cccc2[nH]ccc12,13.6%,–
Cc1ccccc1CNc1ncnc2c1ncn2C1OC(CO)C(O)C1O (stereo not given),11.1%,–
NC(CCCP(=O)(O)O)C(=O)O (stereo not given),-0.294%,–
O=c1[nH]c2cc(Cl)c(Cl)cc2[nH]c1=O,8.94%,–
Fc1cccc(/C=N/N=C/c2cccc(F)c2)c1,6.39%,–
COc1ccc(/C=C/C(=O)Nc2ccccc2C(=O)O)cc1OC,3.45%,–
CN1CCc2cc(NC(=O)Nc3cccnc3)ccc21,4.57%,–
CN(C)C(N)=NCCC[C@H](N)C(=O)O,-4.59%,–
O=C(O)CCCC[C@@H]1CCSS1,2.14%,–
O=C(O)/C=C/C(O)c1ccc(Cl)cc1 (stereo not given),2.23%,–
CC(C)Cc1ccc([C@H](C)C(=O)O)cc1,-2.53%,–
Ic1ccc(N2CCN(Cc3c[nH]c4ncccc34)CC2)cc1,-0.333%,–
CCCCN1CCC(n2c(=O)[nH]c3ccccc32)CC1,6.03%,–
CC(C)(C)c1ccc(S(=O)(=O)/C=C/C#N)cc1,-2.31%,–
Cc1cc(NC(=O)Nc2ccc3c(ccn3C)c2)sn1,5.64%,–
CCN1/C(=C/C(C)=O)Sc2ccc(OC)cc21,-4.21%,–
COc1ccccc1CNCCCCCCNCCCCCCCCNCCCCCCNCc1ccccc1OC,2.01%,–
O=C(/C=C/c1ccc(O)c(O)c1)OCCc1ccccc1,–,3.29 µM (active)
c1cnc2c(c1)ccc1cccnc12,–,4.65 µM (active)
O=C(O)[C@@H]1C[C@H](C(=O)O)N1,2.94%,–
CCCN(CC1CC1)c1nc(C)nc(Nc2c(Cl)cc(Cl)cc2Cl)c1Cl,-3.06%,–
COc1ccc(NC(=O)/C=C/c2ccc(Cl)cc2)cc1,7.88%,–
